From the OligoGym collection come the findings set out here.
Also: reference of the scale not given here.

The target of the first test is MCM6. Nature of the test: pooled miR-30 sensor sort-seq; sequence = guide strand. Conditions: shRNA.
Consider TTTGGTTCCAACTTCACTGGGA, for which the sensor-assay potency score (higher = more potent) amounted to 1.01.

As to ATATCTTCTGATATCATCGAGG, the sensor-assay potency score (higher = more potent) is -0.536.

With TTGATTTATTCAGTAACCGGAA, the sensor-assay potency score (higher = more potent) is -0.345.

Consider TTACACATGAAAACAAAGGTAT, for which the sensor-assay potency score (higher = more potent) was -0.0386.

As to ATGAATAGCAACTTGATCCCGC, the sensor-assay potency score (higher = more potent) turned out to be 0.187.

Regarding TATCTCTGATTCGATTTCCTTC, the sensor-assay potency score (higher = more potent) was -0.514.

Consider TAAAGTCACACTTGTCACCAGC, for which the sensor-assay potency score (higher = more potent) is -0.442.

As to TACAACACACACCATTATCAGC, the sensor-assay potency score (higher = more potent) was -1.14.

Turning to TAGATTTTTATCTTGACTCATC, the sensor-assay potency score (higher = more potent) was -0.898.

Turning to TTGATTTATGTCTTCATTGTAG, the sensor-assay potency score (higher = more potent) was -0.457.

As for TTGATCTAGATTGACATCAGGT, the sensor-assay potency score (higher = more potent) is 0.643.

The target of the next test is MED17. The description is as above. Conditions: shRNA.
In the case of TTCTGTAGCTCAGATCTCCGAG, the sensor-assay potency score (higher = more potent) came out at 0.121.

As to TTCAGGTATCTTTTTATCCAGA, the sensor-assay potency score (higher = more potent) was -0.5.

Consider TATTACTGCACAGTCATCTTAC, for which the sensor-assay potency score (higher = more potent) is -0.307.

Turning to TCTATGTACAACTCGAATCTGC, the sensor-assay potency score (higher = more potent) was -0.242.

The sequence TTGCTGAACTGCATGTACCTGG yielded a sensor-assay potency score (higher = more potent) of 0.418.

For TATTATTTTACATCTTGTCATA, the sensor-assay potency score (higher = more potent) is -1.34.

TTATCTTGTAAAACATCACTTT: the sensor-assay potency score (higher = more potent) was -0.0835.

Regarding TATCTTTTTATCCAGATCGAGA, the sensor-assay potency score (higher = more potent) was -1.18.

On to TTTATGAAACTCTCTAATCAGT, for which the sensor-assay potency score (higher = more potent) was -0.898.

The sequence TACACTAGGTGTCTCAACTGGT came in with a sensor-assay potency score (higher = more potent) of 0.232.

Turning to TTTACATAAGAGAACATTCTGT, the sensor-assay potency score (higher = more potent) was -0.192.

TTTTATTCCACTGAACTTCTTT gave a sensor-assay potency score (higher = more potent) of 0.579.

A further test deals with MED28. Described as above. Conditions: shRNA.
TAAAATGAACTCATTATCTGGC registered a sensor-assay potency score (higher = more potent) of 0.719.

For TAAGAAAAAACATTCTGTCTGT, the sensor-assay potency score (higher = more potent) came to 0.366.

For TTTGTAAGAAAAAACATTCTGT, the sensor-assay potency score (higher = more potent) is 0.226.

Take TTCGAATTTCTTCCTGATCGGT: the sensor-assay potency score (higher = more potent) is -0.329.

With TAGTTCTGACACATCCTCTTTG, the sensor-assay potency score (higher = more potent) was -0.787.

Regarding TCGAATTTCTTCCTGATCGGTG, the sensor-assay potency score (higher = more potent) is -0.612.

For the sequence TGTCTGTCTTGCAATATCCAGA, the sensor-assay potency score (higher = more potent) was -0.689.

TTCCGCTGTAATTCATTCCTTA had a sensor-assay potency score (higher = more potent) of 0.0365.

In the case of TCGTCCACCAAAGTACTGCTGG, the sensor-assay potency score (higher = more potent) is -0.123.

In the case of TAACTTGCTCTGGTTTCTGGAC, the sensor-assay potency score (higher = more potent) is -0.587.

With TTAGTTCTGACACATCCTCTTT, the sensor-assay potency score (higher = more potent) was -0.943.

The target of the next test is MED31. The test is described as above. Particulars: shRNA.
In the case of TTGCTGTTGCTGCTCTGCCAAG, the sensor-assay potency score (higher = more potent) was -1.72.

On to TTTGCTGTTGCTGCTCTGCCAA, for which the sensor-assay potency score (higher = more potent) is -0.936.

TCGATTTCCAGCATCATCTGTC returned a sensor-assay potency score (higher = more potent) of 0.22.

As to TTTTTTGTCTTCACTGTACAAA, the sensor-assay potency score (higher = more potent) was -0.668.

As for TTGCACAAATTCCAACTCCAAC, the sensor-assay potency score (higher = more potent) is -1.8.

As for TAAATTTCGCACACTGAGCATT, the sensor-assay potency score (higher = more potent) was -1.04.
